# Measurements published in the supplement of paper PMC12282887.
# ± gives the standard deviation of the averaged measurements.
# Tests used:
# Test in all cases: promoter activity interaction Z-score (Lux/OD deviation from empty-vector control); higher = stronger promoter induction by the compound
# [1] = system: E. coli BW25113 acrABp lux reporter
# In short: (§1)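 Every compound was given at four 1:2 dilutions, in biological duplicates, to E. coli BW25113 carrying low-copy luxCDABE promoter reporters in wild-type or single-gene deletion backgrounds. Growth in 40 µl LB Lennox in 384-well plates at 37°C was followed by OD600 and luminescence readings every 30 min for 12 h, integrated over 0–8 h for wild type and 1–9 h for deletion strains, with wells below 10% of the median growth value excluded. Scores are Z-transformed residuals of growth-normalised luminescence fitted against a control.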
# [2] = system: E. coli BW25113 ompFp lux reporter
# In short: as §1
# [3] = system: E. coli BW25113 robp lux reporter
# In short: as §1
# [4] = system: E. coli BW25113 soxSp lux reporter
# In short: as §1
# [5] = system: E. coli BW25113 tolCp lux reporter
# In short: as §1
# [6] = 2.6 µg/ml, genetic background: wild type
# [7] = 2.6 µg/ml, genetic background: ΔmarA
# [8] = 2.6 µg/ml, genetic background: Δrob
# [9] = 2.6 µg/ml, genetic background: ΔsoxS
# [10] = 5.3 µg/ml, genetic background: wild type
# [11] = 5.3 µg/ml, genetic background: ΔmarA
# [12] = 5.3 µg/ml, genetic background: Δrob
# [13] = 5.3 µg/ml, genetic background: ΔsoxS
# [14] = 10.6 µg/ml, genetic background: wild type
# [15] = 10.6 µg/ml, genetic background: ΔmarA
# [16] = 10.6 µg/ml, genetic background: Δrob
# [17] = 10.6 µg/ml, genetic background: ΔsoxS
# [18] = 21.1 µg/ml, genetic background: wild type
# [19] = 21.1 µg/ml, genetic background: ΔmarA
# [20] = 21.1 µg/ml, genetic background: Δrob
# [21] = 21.1 µg/ml, genetic background: ΔsoxS
smiles,measurement,setting,value
CC(=O)N[C@H]1[C@@H](O[C@@H]2O[C@H](CC(O)[C@H]3O[C@@H](n4ccc(=O)[nH]c4=O)[C@H](O)[C@@H]3O)[C@H](O)[C@H](O)[C@H]2NC(=O)/C=C/CC(C)C)O[C@H](CO)[C@@H](N)[C@@H]1O (stereo not given in full) [Tunicamycin],promoter activity interaction Z-score,[1]; [6],0.13 ± 0.29
same,promoter activity interaction Z-score,[1]; [7],-0.0876 ± 0.12
same,promoter activity interaction Z-score,[1]; [8],-0.143 ± 0.18
same,promoter activity interaction Z-score,[1]; [9],-0.217 ± 0.36
same,promoter activity interaction Z-score,[1]; [10],-0.0561 ± 0.2
same,promoter activity interaction Z-score,[1]; [11],-0.914 ± 0.2
same,promoter activity interaction Z-score,[1]; [12],-0.22 ± 0.25
same,promoter activity interaction Z-score,[1]; [13],-0.179 ± 0.21
same,promoter activity interaction Z-score,[1]; [14],0.0358 ± 0.052
same,promoter activity interaction Z-score,[1]; [15],0.615 ± 0.22
same,promoter activity interaction Z-score,[1]; [16],-0.243 ± 0.0041
same,promoter activity interaction Z-score,[1]; [17],-0.426 ± 0.35
same,promoter activity interaction Z-score,[1]; [18],-0.24 ± 0.063
same,promoter activity interaction Z-score,[1]; [19],-0.0177 ± 0.64
same,promoter activity interaction Z-score,[1]; [20],-0.332 ± 0.11
same,promoter activity interaction Z-score,[1]; [21],-0.769 ± 0.066
same,promoter activity interaction Z-score,[2]; [6],-0.448 ± 0.043
same,promoter activity interaction Z-score,[2]; [7],-0.515 ± 0.43
same,promoter activity interaction Z-score,[2]; [8],-0.684 ± 0.075
same,promoter activity interaction Z-score,[2]; [9],-0.00783 ± 0.5
same,promoter activity interaction Z-score,[2]; [10],-0.405 ± 0.21
same,promoter activity interaction Z-score,[2]; [11],-0.484 ± 1.3
same,promoter activity interaction Z-score,[2]; [12],-0.656 ± 0.73
same,promoter activity interaction Z-score,[2]; [13],0.307 ± 0.49
same,promoter activity interaction Z-score,[2]; [14],-0.305 ± 0.016
same,promoter activity interaction Z-score,[2]; [15],-0.602 ± 0.0081
same,promoter activity interaction Z-score,[2]; [16],-0.783 ± 0.28
same,promoter activity interaction Z-score,[2]; [17],-0.819 ± 0.56
same,promoter activity interaction Z-score,[2]; [18],-0.675 ± 0.34
same,promoter activity interaction Z-score,[2]; [19],-0.947 ± 0.57
same,promoter activity interaction Z-score,[2]; [20],-0.245 ± 0.018
same,promoter activity interaction Z-score,[2]; [21],-1.09 ± 0.71
same,promoter activity interaction Z-score,[3]; [6],-0.274 ± 0.39
same,promoter activity interaction Z-score,[3]; [7],-0.38 ± 0.41
same,promoter activity interaction Z-score,[3]; [8],-0.03 ± 0.92
same,promoter activity interaction Z-score,[3]; [9],-0.268 ± 0.31
same,promoter activity interaction Z-score,[3]; [10],0.0974 ± 0.18
same,promoter activity interaction Z-score,[3]; [11],-1.07 ± 0.12
same,promoter activity interaction Z-score,[3]; [12],0.0652 ± 0.47
same,promoter activity interaction Z-score,[3]; [13],0.323 ± 0.16
same,promoter activity interaction Z-score,[3]; [14],-0.167 ± 0.13
same,promoter activity interaction Z-score,[3]; [15],-0.402 ± 0.074
same,promoter activity interaction Z-score,[3]; [16],-0.108 ± 0.64
same,promoter activity interaction Z-score,[3]; [17],-0.846 ± 0.13
same,promoter activity interaction Z-score,[3]; [18],-0.06 ± 0.16
same,promoter activity interaction Z-score,[3]; [19],0.217 ± 0.25
same,promoter activity interaction Z-score,[3]; [20],-0.865 ± 0.29
same,promoter activity interaction Z-score,[3]; [21],-1.32 ± 0.15
same,promoter activity interaction Z-score,[4]; [6],-0.153 ± 0.24
same,promoter activity interaction Z-score,[4]; [7],-0.163 ± 0.076
same,promoter activity interaction Z-score,[4]; [8],-0.181 ± 0.11
same,promoter activity interaction Z-score,[4]; [9],-0.281 ± 0.17
same,promoter activity interaction Z-score,[4]; [10],-0.207 ± 0.12
same,promoter activity interaction Z-score,[4]; [11],-0.432 ± 0.03
same,promoter activity interaction Z-score,[4]; [12],-0.396 ± 0.41
same,promoter activity interaction Z-score,[4]; [13],-0.473 ± 0.0061
same,promoter activity interaction Z-score,[4]; [14],-0.362 ± 0.15
same,promoter activity interaction Z-score,[4]; [15],-0.417 ± 0.065
same,promoter activity interaction Z-score,[4]; [16],-0.286 ± 0.13
same,promoter activity interaction Z-score,[4]; [17],-0.66 ± 0.33
same,promoter activity interaction Z-score,[4]; [18],-0.651 ± 0.052
same,promoter activity interaction Z-score,[4]; [19],-0.805 ± 0.022
same,promoter activity interaction Z-score,[4]; [20],-0.856 ± 0.24
same,promoter activity interaction Z-score,[4]; [21],-1.4 ± 0.29
same,promoter activity interaction Z-score,[5]; [6],0.117 ± 0.23
same,promoter activity interaction Z-score,[5]; [7],0.186 ± 0.86
same,promoter activity interaction Z-score,[5]; [8],0.627 ± 0.57
same,promoter activity interaction Z-score,[5]; [9],-0.42 ± 1.2
same,promoter activity interaction Z-score,[5]; [10],0.292 ± 0.33
same,promoter activity interaction Z-score,[5]; [11],0.228 ± 1.2
same,promoter activity interaction Z-score,[5]; [12],0.351 ± 0.028
same,promoter activity interaction Z-score,[5]; [13],-0.0491 ± 0.37
same,promoter activity interaction Z-score,[5]; [14],0.145 ± 0.28
same,promoter activity interaction Z-score,[5]; [15],-0.36 ± 0.22
same,promoter activity interaction Z-score,[5]; [16],0.607 ± 0.47
same,promoter activity interaction Z-score,[5]; [17],-0.445 ± 0.3
same,promoter activity interaction Z-score,[5]; [18],0.0528 ± 0.23
same,promoter activity interaction Z-score,[5]; [19],-0.275 ± 0.55
same,promoter activity interaction Z-score,[5]; [20],-1.04 ± 0.42
same,promoter activity interaction Z-score,[5]; [21],-0.899 ± 0.71
